Sfp inh: qHTS Assay for Inhibitors of Bacillus subtilis Sfp phosphopantetheinyl transferase (PPTase). 4'-phosphopantetheinyl transferase ffp (Bacillus subtilis), Q9F4F7. Biochemical Sfp PPTase activity, qHTS. Potency, µM, usual class: inhibitors. 3.5% of 310,000 active;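 further: the enzyme is Sfp with the accession as filed and its product quenches rhodamine fluorescence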
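Fluorescence-quenching assay: 15 nM Sfp-PPTase preincubated 15 min at room temperature with compound, then 5 uM rhodamine-CoA and 12.5 uM BHQ-2-labelled YbbR peptide added. Fluorescence (ex 525/em 598 nm) read at start and after 30 min; difference gives rate.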
BAZ2B inh: qHTS Assay for Inhibitors of BAZ2B. AlphaScreen BAZ2B-H3K14Ac peptide displacement. Potency, µM (top dose mostly 114 µM), most hits filed as inhibitors. 4.4% of 360,000 active; further: nearly all actives have a fitted effect of over 60% in size
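AlphaScreen displacement of biotin-H3(5-23)K14Ac peptide (50 nM final) from BAZ2B (50 nM final) in PBS pH 7.4, 0.01% Tween-20; complex preformed 30 min RT, then compounds (top 110 uM) 30 min RT, beads 20 min dark.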
HP1b binding inh: HTS for Inhibitors of HP1-beta Chromodomain Interactions with Methylated Histone Tails. 0.56% of 390,000 active. AID 540317, 2011. Potency, µM (series often up to 114 µM), usual class: inhibitors. AlphaScreen HP1-beta / biotin-H3K9me3 peptide binding; further: nearly all actives have a fitted effect of over 70% in size
Target sequence (P83916 whole entry, looked up): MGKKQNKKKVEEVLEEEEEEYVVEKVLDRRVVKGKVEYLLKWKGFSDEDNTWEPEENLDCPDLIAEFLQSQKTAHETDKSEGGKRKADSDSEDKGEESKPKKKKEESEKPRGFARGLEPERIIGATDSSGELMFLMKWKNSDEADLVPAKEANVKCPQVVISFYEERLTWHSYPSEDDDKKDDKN
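HP1-beta protein (50 nM final) preincubated 30 min at room temperature with biotinylated H3(1-18)K9me3 peptide (50 nM) in PBS pH 7.4, 0.01% Tween-20, then compound added for 30 min. AlphaScreen streptavidin donor/nickel chelate acceptor beads (10 ug/mL final), 30 min dark, luminescence read.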
G9a block: qHTS Assay for Inhibitors of Histone Lysine Methyltransferase G9a. G9a H3K9 monomethylation, AlphaScreen, 2 h. Potency, µM (top dose mostly 102 µM), most hits filed as inhibitors. 8.8% of 350,000 active. AID 504332, 2011. Histone-lysine N-methyltransferase EHMT2 (Homo sapiens), Q96KQ7; further: nearly all actives have a fitted effect of over 75% in size
Target sequence (Q96KQ7 913-1193 limits assumed): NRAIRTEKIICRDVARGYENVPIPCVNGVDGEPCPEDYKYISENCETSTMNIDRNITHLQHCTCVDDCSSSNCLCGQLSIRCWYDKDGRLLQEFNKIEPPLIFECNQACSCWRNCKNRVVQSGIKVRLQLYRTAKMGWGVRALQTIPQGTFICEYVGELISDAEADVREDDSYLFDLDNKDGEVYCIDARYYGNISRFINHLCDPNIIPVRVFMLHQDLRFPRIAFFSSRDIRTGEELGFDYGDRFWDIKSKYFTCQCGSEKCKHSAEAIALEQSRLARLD
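Quantitative HTS format: methyltransferase activity on a biotin-tagged H3K9 peptide is measured by AlphaScreen, using a rabbit anti-monomethyl-H3K9 antibody with streptavidin donor and anti-IgG acceptor beads. Final levels are 20 nM enzyme, 500 nM peptide, 20 uM SAM; 2 h RT.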
TDP1 block: qHTS Assay for Inhibitors of Tyrosyl-DNA Phosphodiesterase (TDP1); Tyrosyl-DNA phosphodiesterase 1 (Homo sapiens), Q9NUW8; recombinant TDP1, AlphaScreen DNA substrate cleavage; Potency, µM (titrated, usually from 130 µM), hits mostly inhibitors; 0.28% of 350,000 active; AID 485290, 2010; further: nearly all actives have a fitted effect of over 40% in size
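Here, a 5' biotin and 3' phosphotyrosine-FITC DNA oligonucleotide reports Tdp1 activity: intact substrate bridges AlphaScreen beads, while cleavage leaves a 3' phosphate and drops signal. All incubations at room temperature.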
JMJD2A Tudor: qHTS Assay for Inhibitors of JMJD2A-Tudor Domain. Lysine-specific demethylase 4A (Homo sapiens), O75164. Potency, µM (titrated, usually from 114 µM), most hits filed as inhibitors. AlphaScreen JMJD2A-Tudor / H3K4me3 peptide binding. 4.4% of 390,000 active; further: nearly all actives have a fitted effect of over 50% in size
Numbers stand for hits; i = inactive; ? = inconclusive; nt = no result given; ! = not active in a repeat; [ ] = dose if it differs, or a comment. An excerpt weighted towards active compounds, which were near 12% of everything screened. The call rests on the fitted dose curve; in most records, active means well fitted curve in the direction sought with a large enough effect; inconclusive means small, poorly fitted or top-dose-only effect, or another doubt; inactive means no such curve, though single readings can be large; an effect the other way counts as inactive or inconclusive.

SMILES | Sfp inh | BAZ2B inh | HP1b binding inh | G9a block | TDP1 block | JMJD2A Tudor
Cc1ccc2[nH]c3c(=O)n(CC(=O)N4CCCCC4)ncc3c2c1 | nt | i | i | i | i | i
CCOc1ccc(N/C=C/C(=O)c2ccc(OC)c(OC)c2)cc1 | i | i | i | i | i | i
CC(=O)Nc1ccc(NC(=O)CSC2=NCCS2)cc1 | i | i | i | ? | i | i
CC1CCCN(S(=O)(=O)c2ccc3c(c2)c(=O)nc2ccc(Cl)cn23)C1 (configuration not stated) | i | i | i | i | i | i
CC(C)(C)N=C1C([N+](=O)[O-])=CC=C2C1=NC1(CCCCC1)N2O | ? | 5.6µM | 25µM | 3.5µM | i | 6.3µM
O=C(Nc1cccc(NC(=O)c2ccco2)c1)c1ccccc1 | i | i | i | i | nt | i
CCOC(=O)c1cc(-c2ccccc2)sc1NC(=O)CC | i | i | ? | 56.2µM | i | i
Nc1ccc(NC2C[C@@H](C(=O)O)NC2=O)cc1 (some centres not stated) | i | i | i | 50µM | i | i
N#C/C(=C\c1cc(Cl)cc(Cl)c1)c1cccnc1 | i | nt | nt | i | i | nt
COC(=O)c1ccc(CSc2nnc(NCc3ccccc3)s2)o1 | i | i | i | 50µM | i | i
CCCCN(C(=O)CCC(=O)Nc1cc(C)on1)C(C(=O)NC1CCCC1)c1cccc(OC)c1 (configuration not stated) | i | i | i | i | i | i
COc1cc(C2C(C(=O)c3ccc(C)o3)=C(O)C(=O)N2CCN2CCOCC2)ccc1OCCC(C)C (configuration not stated) | i | i | i | 32µM | i | ?
Cc1ccc(NC(=O)CSc2nc3ccc(NC(=O)c4ccco4)cc3s2)cc1 | nt | 79µM | i | ? | i | i
Cc1nc(SCC(=O)N(C)Cc2ccco2)c2c(C)c(C)sc2n1 | i | i | i | 50µM | i | i
Cc1ccc(S(=O)(=O)/N=C2/NC(=O)/C(=C\c3ccco3)S2)cc1 | i | i | i | 40µM | i | i
CC1(CCc2ccccc2)NC(=O)N(CC(=O)N2CCCCCC2)C1=O (configuration not stated) | nt | i | i | i | i | i
CCOc1ccc(NC(=S)NC(=O)c2cccnc2)c([N+](=O)[O-])c1 | i | i | i | ? | i | i
COc1ccc(NC(=S)Nc2ncccc2C)c(OC)c1 | i | 40µM | ? | ? | i | 50µM
Cc1cc(N)c2ccccc2n1 | i | i | i | ? | i | i
O=C(Cc1ccc(Cl)cc1)NCc1ccccc1Cl | i | i | i | i | i | i
N/N=C1\CCCc2c1[nH]c1ccc([N+](=O)[O-])cc21 | i | i | i | nt | i | ?
COc1cc(C(=O)CSc2nncn2C)cc(OC)c1OC | ? | ? | i | 40µM | i | i
CC(C(Sc1ccccc1N)c1ccccc1)[N+](=O)[O-] (configuration not stated) | 3.98µM | i | ? | 3.16µM | i | 20µM
NC(=O)CSc1nc2ccc(NC(=O)COc3ccccc3)cc2s1 | nt | i | i | i | i | i
CCOC(=O)c1ccc(-n2c(CCC(=O)O)ccc2-c2ccccc2)cc1O | nt | 45µM | i | 18µM | i | i
SMILES | Sfp inh | BAZ2B inh | HP1b binding inh | G9a block | TDP1 block | JMJD2A Tudor
COc1ccccc1NS(=O)(=O)c1cc(NC(=O)Nc2ccccc2)ccc1N1CCCCC1 | ? | i | ? | 10µM | i | i
O=C(O)c1ccccc1CSc1nc2ccccc2[nH]1 | i | i | i | 50µM | i | i
COC1=CC(=O)C(O)=C(CCCCCCC/C=C/CCCCCCCC2=C(O)C(=O)C=C(OC)C2=O)C1=O | nt | nt | ? | nt | nt | 45µM
COc1cccc(OCCOc2ccc(/C=C3/SC(=S)NC3=O)cc2)c1 | 50µM | 45µM | ? | 7.9µM | nt | 56µM
COc1ccc(Br)cc1S(=O)(=O)n1c([N+](=O)[O-])cnc1C | i | i | i | ? | nt | i
Cc1noc(C)c1-c1nccc(Nc2ccc(F)cc2)n1 | i | nt | nt | i[0.501 µM] | nt | nt
CCCCCC(=O)Nc1cccc(S(=O)(=O)NC2=NCCC2)c1 | nt | i | i | i[12.7 µM] | i | i
COc1ccc(NCC(=O)N/N=C/C=C/c2ccccc2[N+](=O)[O-])cc1 | i | 40µM | i | 11µM | i | 79µM
